Assay results taken from ChEMBL document CHEMBL3988442, “University of Dundee, Small-Polar-MMV Screening Library” (2021).
For some assays here: Measured potencies and affinities stand elsewhere.

What was measured:
Parameters in all cases: scale not given: direction of the effect not stated beside the values
[1] = biological target: Protein translocase subunit SecA (Escherichia coli (strain K12)) (UniProt P10408); test: Assay to Identify E. coli SecA ATPase Inhibitors; assay type: functional; settings: 30 µM
[2] = biological target: T1, Ubiquitin-activating enzyme e1, putative (Leishmania donovani (strain BPK282A1)) (UniProt E9BSI1); test: Leishmania donovani Ubiquitin Activating Enzyme (LdE1); assay type: functional; settings: 30 µM
T1 sequence (whole entry): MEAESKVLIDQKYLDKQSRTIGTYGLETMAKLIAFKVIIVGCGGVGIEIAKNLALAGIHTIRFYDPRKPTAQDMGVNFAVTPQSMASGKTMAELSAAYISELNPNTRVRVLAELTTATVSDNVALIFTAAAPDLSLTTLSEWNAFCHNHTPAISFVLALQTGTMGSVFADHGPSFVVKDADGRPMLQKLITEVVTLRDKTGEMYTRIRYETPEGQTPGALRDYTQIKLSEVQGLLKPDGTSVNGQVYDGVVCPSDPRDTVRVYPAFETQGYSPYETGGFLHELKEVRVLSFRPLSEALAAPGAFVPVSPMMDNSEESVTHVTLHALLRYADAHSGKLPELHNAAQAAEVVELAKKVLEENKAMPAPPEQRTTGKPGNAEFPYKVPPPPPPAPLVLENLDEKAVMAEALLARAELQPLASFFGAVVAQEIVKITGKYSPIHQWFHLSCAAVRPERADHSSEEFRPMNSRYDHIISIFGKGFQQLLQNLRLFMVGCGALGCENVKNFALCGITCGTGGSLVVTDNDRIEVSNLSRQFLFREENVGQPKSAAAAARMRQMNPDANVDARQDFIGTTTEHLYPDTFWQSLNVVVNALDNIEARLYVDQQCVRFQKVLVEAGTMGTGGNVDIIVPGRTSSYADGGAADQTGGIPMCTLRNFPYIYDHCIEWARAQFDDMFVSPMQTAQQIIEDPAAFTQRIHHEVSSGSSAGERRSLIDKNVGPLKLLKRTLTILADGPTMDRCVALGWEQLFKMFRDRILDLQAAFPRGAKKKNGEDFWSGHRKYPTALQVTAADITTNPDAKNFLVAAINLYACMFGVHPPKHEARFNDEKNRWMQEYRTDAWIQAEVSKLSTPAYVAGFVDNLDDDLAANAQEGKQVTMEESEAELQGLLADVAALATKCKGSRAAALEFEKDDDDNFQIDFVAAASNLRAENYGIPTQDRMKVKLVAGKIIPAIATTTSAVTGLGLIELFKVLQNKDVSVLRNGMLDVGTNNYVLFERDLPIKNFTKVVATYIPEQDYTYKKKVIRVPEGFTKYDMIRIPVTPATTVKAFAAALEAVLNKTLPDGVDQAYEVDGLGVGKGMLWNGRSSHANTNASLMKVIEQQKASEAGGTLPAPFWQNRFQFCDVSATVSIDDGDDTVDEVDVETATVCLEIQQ

[3] = biological target: AMP-activated protein kinase, AMPK (Homo sapiens) (UniProt P54646+O43741+P54619+Q9UGJ0+Q9Y478+Q13131+Q9UGI9); test: AMP-dependent Kinase enzyme assay. An in vitro enzyme assay that detects ADP turnover that is directly proportional to AMPK activity. This uses naive AMPK that is activated during the assay with MK-8722; assay type: functional; settings: 30 µM
[4] = biological target: Sialic acid-binding Ig-like lectin 9 (Homo sapiens) (UniProt Q9Y336); test: Hs-Siglec9 ALPHAscreen SOP 20170721; settings: 10 µM
Trypanosoma cruzi = test: Trypanosoma cruzi phosphomannomutase and mannose-1-phosphate guanylyltransferase assay; assay type: functional; settings: 10 µM
[5] = biological target: T2, Arginase-2, mitochondrial (Homo sapiens) (UniProt P78540); test: in vitro enzyme assay to detect the production of urea directly proportional to the activity of Arginase II; assay type: functional; settings: 33.3 µM; note: in the data most compounds retested in dose-response had high values
T2 sequence (whole entry): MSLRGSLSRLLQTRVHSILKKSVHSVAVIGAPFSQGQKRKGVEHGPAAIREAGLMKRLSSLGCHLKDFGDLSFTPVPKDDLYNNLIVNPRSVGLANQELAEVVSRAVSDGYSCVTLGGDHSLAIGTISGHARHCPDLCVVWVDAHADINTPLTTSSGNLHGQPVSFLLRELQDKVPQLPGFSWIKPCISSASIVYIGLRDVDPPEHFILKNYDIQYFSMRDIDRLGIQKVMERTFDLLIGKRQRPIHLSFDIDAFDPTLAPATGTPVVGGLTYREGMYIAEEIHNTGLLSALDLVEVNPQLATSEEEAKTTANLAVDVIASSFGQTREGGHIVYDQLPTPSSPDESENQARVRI

[6] = biological target: T3, Proteasome subunit beta (Trypanosoma cruzi) (UniProt O96673); test: Trypanosoma cruzi proteasome chymotrypsin-like activity (TcProtChymo) assay.; note: in the data most compounds retested in dose-response had high values; assay type: functional; settings: 9.37 µM
T3 sequence (whole entry): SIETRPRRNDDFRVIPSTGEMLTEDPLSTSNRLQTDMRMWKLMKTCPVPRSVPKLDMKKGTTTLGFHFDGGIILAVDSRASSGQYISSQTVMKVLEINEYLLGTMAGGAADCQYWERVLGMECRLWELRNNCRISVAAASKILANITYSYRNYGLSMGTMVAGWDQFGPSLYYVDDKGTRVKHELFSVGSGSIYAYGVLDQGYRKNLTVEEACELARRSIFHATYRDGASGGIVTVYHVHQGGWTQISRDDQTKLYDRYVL

Homo sapiens = species on record: Homo sapiens; test: To identify inhibition of the IFN signalling (Jak-Stat) pathway via expression of an eGFP reporter gene under the control of an IFN-stimulated response element (ISRE) containing MxA promoter.; assay type: functional; settings: 30 µM
[7] = biological target: T4, Tyrosyl-tRNA synthetase, putative (Trypanosoma cruzi (strain CL Brener)) (UniProt Q4DSP6); test: Trypanosoma cruzi tyrosyl tRNA synthetase (TcYRS) _High Tyrosine SOP; assay type: functional; settings: 30 µM; note: in the data most compounds retested in dose-response had high values
T4 sequence (whole entry): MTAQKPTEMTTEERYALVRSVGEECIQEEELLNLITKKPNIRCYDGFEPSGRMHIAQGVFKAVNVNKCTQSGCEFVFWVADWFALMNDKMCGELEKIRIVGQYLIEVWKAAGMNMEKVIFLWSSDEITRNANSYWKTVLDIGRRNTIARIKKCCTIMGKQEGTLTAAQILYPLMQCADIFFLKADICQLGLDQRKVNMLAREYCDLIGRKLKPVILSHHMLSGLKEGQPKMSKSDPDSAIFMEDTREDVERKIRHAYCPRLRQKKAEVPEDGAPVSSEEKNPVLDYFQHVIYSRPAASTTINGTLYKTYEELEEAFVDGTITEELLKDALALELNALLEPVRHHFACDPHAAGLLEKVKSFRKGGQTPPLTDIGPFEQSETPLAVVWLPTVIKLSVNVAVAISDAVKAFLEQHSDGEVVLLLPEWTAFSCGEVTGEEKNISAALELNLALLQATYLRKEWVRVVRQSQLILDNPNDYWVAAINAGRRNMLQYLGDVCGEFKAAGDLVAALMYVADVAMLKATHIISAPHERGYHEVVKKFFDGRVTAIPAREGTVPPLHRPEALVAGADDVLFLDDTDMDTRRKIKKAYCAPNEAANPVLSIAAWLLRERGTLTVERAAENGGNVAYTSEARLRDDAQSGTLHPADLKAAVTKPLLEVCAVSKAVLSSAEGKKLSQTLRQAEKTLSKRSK

[8] = biological target: T4, Tyrosyl-tRNA synthetase, putative (Trypanosoma cruzi (strain CL Brener)); test: Trypanosoma cruzi tyrosyl tRNA synthetase (TcYRS) SOP; assay type: functional; settings: 30 µM
[9] = biological target: Chromo domain-containing protein 1 (Saccharomyces cerevisiae (strain ATCC 204508 / S288c) (Baker's yeast)) (UniProt P32657); test: ScCHD-1 Enzyme Inhibition Assay; assay type: functional; settings: 30 µM; note: in the data most compounds retested in dose-response had high values
Chain of Chromo domain-containing protein 1 (Saccharomyces cerevisiae (strain ATCC 204508 / S288c) (Baker's yeast)) (P32657 whole entry, the tested form may be a part): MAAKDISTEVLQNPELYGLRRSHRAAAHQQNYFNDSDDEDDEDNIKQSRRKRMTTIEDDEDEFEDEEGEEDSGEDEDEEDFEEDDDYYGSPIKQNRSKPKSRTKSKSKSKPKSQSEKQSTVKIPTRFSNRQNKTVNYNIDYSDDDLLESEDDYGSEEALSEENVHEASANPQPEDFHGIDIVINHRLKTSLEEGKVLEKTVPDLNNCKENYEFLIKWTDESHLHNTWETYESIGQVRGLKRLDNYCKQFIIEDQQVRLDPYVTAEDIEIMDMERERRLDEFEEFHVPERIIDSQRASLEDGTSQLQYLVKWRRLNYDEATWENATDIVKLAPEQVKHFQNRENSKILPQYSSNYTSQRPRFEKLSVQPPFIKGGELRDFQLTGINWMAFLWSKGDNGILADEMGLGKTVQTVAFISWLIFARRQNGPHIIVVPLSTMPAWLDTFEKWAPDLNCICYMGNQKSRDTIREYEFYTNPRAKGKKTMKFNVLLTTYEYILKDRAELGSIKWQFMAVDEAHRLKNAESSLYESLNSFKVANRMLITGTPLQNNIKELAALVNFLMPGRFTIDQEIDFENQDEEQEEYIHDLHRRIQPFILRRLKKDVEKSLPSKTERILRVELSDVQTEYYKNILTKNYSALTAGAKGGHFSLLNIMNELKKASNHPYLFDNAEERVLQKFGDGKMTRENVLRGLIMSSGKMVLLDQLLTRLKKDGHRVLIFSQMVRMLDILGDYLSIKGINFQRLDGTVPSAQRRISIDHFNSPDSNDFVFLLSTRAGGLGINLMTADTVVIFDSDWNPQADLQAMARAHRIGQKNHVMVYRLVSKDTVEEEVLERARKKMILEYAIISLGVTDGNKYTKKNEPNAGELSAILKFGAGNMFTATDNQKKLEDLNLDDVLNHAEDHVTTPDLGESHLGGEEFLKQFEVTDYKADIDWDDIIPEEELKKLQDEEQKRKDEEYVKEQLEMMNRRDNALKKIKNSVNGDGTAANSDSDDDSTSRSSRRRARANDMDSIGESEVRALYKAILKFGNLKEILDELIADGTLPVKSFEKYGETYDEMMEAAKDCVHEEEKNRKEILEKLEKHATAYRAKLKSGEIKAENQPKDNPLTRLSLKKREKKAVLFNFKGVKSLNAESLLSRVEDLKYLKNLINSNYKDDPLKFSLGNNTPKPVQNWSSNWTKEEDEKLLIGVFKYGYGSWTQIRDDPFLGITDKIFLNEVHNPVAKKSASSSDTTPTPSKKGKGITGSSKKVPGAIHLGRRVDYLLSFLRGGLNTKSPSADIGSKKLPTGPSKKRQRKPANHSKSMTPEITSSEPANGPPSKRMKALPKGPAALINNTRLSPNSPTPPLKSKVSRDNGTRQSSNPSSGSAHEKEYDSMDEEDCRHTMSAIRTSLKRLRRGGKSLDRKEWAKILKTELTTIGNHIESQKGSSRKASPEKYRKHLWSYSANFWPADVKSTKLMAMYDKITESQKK

Chain of Protein translocase subunit SecA (Escherichia coli (strain K12)) (P10408 whole entry): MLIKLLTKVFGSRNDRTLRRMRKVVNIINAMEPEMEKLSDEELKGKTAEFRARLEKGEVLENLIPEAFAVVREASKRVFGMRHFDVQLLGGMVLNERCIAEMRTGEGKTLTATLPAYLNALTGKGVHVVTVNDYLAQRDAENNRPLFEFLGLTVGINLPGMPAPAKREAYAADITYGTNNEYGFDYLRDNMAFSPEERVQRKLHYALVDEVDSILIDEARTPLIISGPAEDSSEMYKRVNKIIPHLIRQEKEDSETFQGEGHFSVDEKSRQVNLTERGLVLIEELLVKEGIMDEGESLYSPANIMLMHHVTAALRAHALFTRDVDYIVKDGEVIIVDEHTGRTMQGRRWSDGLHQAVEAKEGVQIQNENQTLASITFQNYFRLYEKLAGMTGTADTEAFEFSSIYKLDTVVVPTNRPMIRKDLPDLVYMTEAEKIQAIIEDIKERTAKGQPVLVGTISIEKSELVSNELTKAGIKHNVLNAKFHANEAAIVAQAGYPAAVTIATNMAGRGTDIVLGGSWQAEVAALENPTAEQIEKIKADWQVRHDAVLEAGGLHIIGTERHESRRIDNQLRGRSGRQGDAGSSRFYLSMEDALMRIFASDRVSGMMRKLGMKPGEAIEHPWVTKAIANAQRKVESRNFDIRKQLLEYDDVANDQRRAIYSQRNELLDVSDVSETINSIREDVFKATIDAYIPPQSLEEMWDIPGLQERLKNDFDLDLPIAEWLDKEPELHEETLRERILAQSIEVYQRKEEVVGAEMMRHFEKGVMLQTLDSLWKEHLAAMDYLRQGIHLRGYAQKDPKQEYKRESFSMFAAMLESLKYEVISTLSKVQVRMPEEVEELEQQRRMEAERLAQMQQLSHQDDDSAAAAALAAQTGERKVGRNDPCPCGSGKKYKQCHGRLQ
Chain of Sialic acid-binding Ig-like lectin 9 (Homo sapiens) (Q9Y336 whole entry): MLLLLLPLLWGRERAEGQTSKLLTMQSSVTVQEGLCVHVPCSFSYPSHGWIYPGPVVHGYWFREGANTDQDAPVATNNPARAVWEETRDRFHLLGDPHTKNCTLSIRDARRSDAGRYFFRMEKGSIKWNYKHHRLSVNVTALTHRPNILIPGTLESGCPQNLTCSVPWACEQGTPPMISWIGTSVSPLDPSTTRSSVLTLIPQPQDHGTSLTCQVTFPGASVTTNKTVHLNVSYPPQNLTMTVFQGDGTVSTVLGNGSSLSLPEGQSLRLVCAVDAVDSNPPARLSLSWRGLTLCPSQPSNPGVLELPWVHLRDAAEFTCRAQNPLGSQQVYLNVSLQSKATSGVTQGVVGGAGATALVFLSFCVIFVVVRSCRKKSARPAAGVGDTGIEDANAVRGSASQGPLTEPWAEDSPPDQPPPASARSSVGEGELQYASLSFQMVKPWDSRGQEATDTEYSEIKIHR

| Structure (SMILES) | Percent Effect [1] | Percent Effect [2] | Percent Effect [3] | Percent Effect [4] | Percent Effect (Trypanosoma cruzi) | Percent Effect [5] | Percent Effect [6] | Percent Effect (Homo sapiens) | Percent Effect [7] | Percent Effect [8] | Percent Effect [9] |
| --- | --- | --- | --- | --- | --- | --- | --- | --- | --- | --- | --- |
| NC(=O)C1CCN(Cn2nc(-c3ccc(F)cc3)oc2=O)CC1 | -3.92% | 2.6% | 9.43% | 0.452% | -22.7% | 4.14% | 22% | 24.3% | -1.07% | 1.24% | -2.23% |
| COCC1CN(Cc2ccc(C)o2)Cc2nnn(CC3CC3)c21 (stereo not given) | -3.94% | 2.6% | 4.37% | 2.36% | -2.46% | 2.76% | 0.832% | -1.19% | -2.15% | -1.24% | 5.36% |
| COC[C@]12COC[C@H]1CN(Cc1cc(OC)cc(OC)c1)C2 | -2.64% | 2.7% | -1.96% | 2.27% | 4.59% | 6.05% | 11.2% | -4.13% | 1.08% | 7.69% | 2.95% |
| Cc1nnc(SCC(=O)N2CCC3(CC2)c2ccccc2CC3O)o1 (stereo not given) | -5.99% | 13% | -6.65% | 21.9% | 6.79% | 0% | 7.49% | -5.03% | 3.23% | 16.1% | -7.51% |
| Fc1cnc(N2C[C@H]3CCC[C@@]3(COc3ccccn3)C2)nc1 | -1.64% | 1.33% | 6.16% | 4.78% | -3.93% | -1.94% | 10.5% | -10.5% | 5.29% | 2.56% | -5.06% |
| COCC1CN(C(=O)c2cccn2C)Cc2nccn2C1 (stereo not given) | -0.683% | 10.7% | 12.7% | -7.24% | -5.32% | 1.63% | 13.8% | 10.6% | 2.13% | 11.5% | -4.6% |
| Cc1n[nH]c(C)c1NC(=O)CN1CCCC(CNC(=O)C(C)(C)C)C1 (stereo not given) | -2.53% | 2.63% | 0.454% | 5.58% | -0.188% | 2.68% | 8.19% | 21.7% | -1.47% | -2.44% | 0.796% |
| COc1ccc(Cc2nnc(SC)o2)cc1OC | -4.8% | 0% | -3.66% | 1.57% | 6.72% | -1.56% | 8.72% | -12.7% | 3.83% | 11.1% | -3.69% |
| COc1ccccc1CC(=O)NS(C)(=O)=O | -4.83% | 5.2% | 1.28% | 1.8% | -1.87% | -1.42% | 7.6% | 20.4% | 4.85% | 14.6% | -6.74% |
| CC1c2ncc(COc3cccnc3)n2CCN1C(=O)Cc1ccco1 (stereo not given) | -6.11% | 6.67% | 2.02% | 6.28% | -2.36% | -3.7% | 6.84% | -8.23% | 2.12% | 7.69% | 0.38% |
